The campaign covered roughly 68,000 compounds. About 2,700 (4%) showed an effect of 50% or more. The sample as a whole holds a higher share of strong results than the screen did.
test system: Plasmodium berghei; assay: Screen against P. berghei liver stage (PbLuc), transformed with Luciferase, at 2uM; format: functional, HepG2; conditions: tested at 2 uM

Row | SMILES | INHIBITION
1 | CN(C)C(CNCc1nc(-c2ccsc2)no1)c1ccsc1 (configuration not stated) | 6.82%
2 | O=C(Cn1cc(C(=O)O)ccc1=O)NCc1ccc(F)cc1Cl | 9.27%
3 | O=C(NCc1cc[nH]n1)N1CCN(c2ccccc2Cl)CC1 | -56.99%
4 | Cn1nc(Cn2cccn2)c2c1CN(Cc1ccsc1)C2 | 15.9%
5 | Cc1nc(CN(C)C2CCN(Cc3ccc4ccccc4n3)C2)no1 (configuration not stated) | 55.7%
6 | Cc1cccc(NC(=O)CNC(=O)c2ccccc2F)c1 | 53.99%
7 | CN(C)C(=O)c1cn[nH]c1C1(C)CCCN(Cc2ccccn2)C1 (configuration not stated) | 70.33%
8 | CC(C)=CCC1(C(=O)O)CCCN(CCC(=O)NC2CC2)C1 (configuration not stated) | 9.43%
9 | CCn1nc(C)cc1C(=O)N1C[C@@H]2C[C@@H](c3nnc(C)[nH]3)O[C@@H]2C1 | 24.23%
10 | O=C(N[C@@H]1CCN(Cc2cc3ccccc3s2)C[C@H]1O)c1cccnc1 | 60.35%
11 | COCCN(CCOC)C(=O)NC1CCCCC1 | -20.08%
12 | COC1CCN(S(=O)(=O)N2CCCC(c3cccc(C(=O)O)c3)C2)CC1 (configuration not stated) | 57.59%
13 | Cc1cnc(C)c(N2C[C@H]3OC(=O)N(C4CCCC4)[C@H]3C2)n1 | 12.59%
14 | CC(C)Cc1cc(C(=O)NC(C)C)[nH]n1 | 31.66%
15 | COCC(=O)N1CCN(S(=O)(=O)c2ccccc2)[C@H]2CS(=O)(=O)C[C@H]21 | 15.75%
16 | Cc1csc2ncc(-c3ccnc(N4CCC[C@H](C(N)=O)C4)n3)c(=O)n12 | 43.16%
17 | CNC(=O)c1cc2c(s1)CCN(C(=O)CCC1CCCN(C)C1)C2 (configuration not stated) | -4.26%
18 | Cn1ccc(C(=O)NCc2ccc(N3CCCCC3)nc2)cc1=O | 26.06%
19 | CCN(Cc1cc(F)c(OC)c(Cl)c1)Cc1nc(COC)no1 | -20.98%
20 | Cc1ccc(NC(=O)NCCCc2n[nH]c(N)c2C#N)cc1 | 33.01%
21 | Cc1nc(C)n(C2CCCN(C(=O)c3ccc4c(c3)COC4)C2)n1 (configuration not stated) | 2.08%
22 | CC(C)N1CCCC(C(=O)N2CCN(c3nsc4ccccc34)CC2)C1 (configuration not stated) | -52.08%
23 | CC(C)OC(=O)N1CCCCC1CCn1cccn1 (configuration not stated) | 29.71%

Row | SMILES | INHIBITION
24 | Cc1cc(CN2CCCC(CNC(=O)Cn3cccn3)C2)oc1C (configuration not stated) | 2.9%
25 | Cc1cn2c(=O)c(-c3ccnc(N(C)C4CCCCC4)n3)cnc2s1 | -35.83%
26 | Cc1n[nH]c(C2CN(C(=O)c3ccc4c(c3)COC4)CCO2)n1 (configuration not stated) | 67.28%
27 | Cc1ccc([C@@H]2CN(C(=O)c3csc(C)n3)C[C@H]2NC(=O)C2CC2)cc1 | -67.56%
28 | NC(=O)NCCC(=O)N1CCC(c2cc(Cc3ccccc3)n[nH]2)CC1 | 42.27%
29 | CCn1c(CC2CCN(C(=O)c3cc(CC(C)C)on3)CC2)n[nH]c1=O | 55.25%
30 | Cc1cc(C(=O)NC(CC(C)C)C(=O)Nc2cc[nH]n2)c(C)o1 (configuration not stated) | -36.72%
31 | O=C(Cc1ccsc1)N1CCC(Cn2cc(CCO)nn2)CC1 | 12.57%
32 | Cc1cccc(NC(=O)c2cccc(OCc3nnnn3C)c2)n1 | -85.14%
33 | Cn1nnnc1SC1CCCN(c2cccc(F)c2)C1=O (configuration not stated) | 14.65%
34 | CS(=O)(=O)c1cccc(S(=O)(=O)NC(=O)CC2CCCC2)c1 | 63.54%
35 | COc1ncccc1CNC(=O)NC(C)Cn1cccn1 (configuration not stated) | 31.7%
36 | COc1cccc(CN2C[C@@H]3COC[C@]3(COCc3ccccn3)C2)c1 | 17.35%
37 | CCN(C(=O)NCc1ccccc1OC(F)F)C(C)c1cccnc1 (configuration not stated) | 38.67%
38 | CC(C)[C@@H]1CN(C(=O)C2(c3ccccc3)CCN(C)CC2)C[C@H]1C(=O)O | 31.51%
39 | Cc1cnc(N2CCOC(C(=O)NCc3ccccc3)C2)s1 (configuration not stated) | 10.03%
40 | CC(=O)N1CCCC(c2cnc(-c3c(C)nn(C)c3C)cn2)C1 (configuration not stated) | 20.08%
41 | COCCN1CCC(CNC(=O)C2(c3ccc(Br)cc3)CCCC2)C1 (configuration not stated) | 66.2%
42 | O=C(O)CSc1nnc(-c2ccn[nH]2)n1-c1ccccc1C(F)(F)F | -43.98%
43 | Cn1c(=O)c2c(n3ncnc13)NC(=O)CC2c1cccc(Br)c1 (configuration not stated) | -13.28%
44 | COCCNc1ccccc1CNC(=O)C1CCCOC1 (configuration not stated) | -4.26%
45 | O=C(CSc1ccccn1)N1CCN(CCO)[C@@H]2CS(=O)(=O)C[C@@H]21 | 67.28%
46 | Nc1ccnc(N2CCCC(CO)(Cc3cccc(Cl)c3)C2)n1 (configuration not stated) | 57.51%

Row | SMILES | INHIBITION
47 | Cc1cc(NC(=O)c2ccc(F)cc2Cl)n(C)n1 | 56.53%
48 | CCn1ncc2[nH]c(-c3cc4c(cc3OC)OCO4)nc21 | 27.42%
49 | Cc1ccc(S(=O)(=O)N2CCCCC(N3CCN(C)CC3)C2)cc1F (configuration not stated) | 50.3%
50 | CN(C)C(=O)[C@@H]1CC[C@@H]2[C@@H](CCN2Cc2nccs2)O1 | 6.66%
51 | CC(C)c1ccc(CCC(=O)N2CCOCC2c2ncon2)cc1 (configuration not stated) | 15.47%
52 | c1cn(Cc2ccc(N3CCCN(C4CCCC4)CC3)nc2)cn1 | 4.63%
53 | CC(C)c1nc2c(n1C)CCN(CC(=O)Nc1ccnn1C(C)C)C2 | -42.83%
54 | CCn1nc(C)c(NC(=O)CCn2ncc3cc(C)ccc32)c1C | 24.79%
55 | CCNC(=O)NC(=O)CN1CCOC(c2cccc(Br)c2)C1 (configuration not stated) | 16.72%
56 | CC1=Nc2c(c(=O)[nH]n2C(C)C)C(c2ccc(F)c(F)c2)S1 (configuration not stated) | -52.59%
57 | COC[C@]1(O)CCN(C(=O)c2ccc(CN(C)C)o2)CC1(C)C | 8.88%
58 | O=C(O)c1nnn(-c2ccc(OC(F)(F)F)cc2)c1-c1ccncc1 | 3.22%
59 | CCNC(=O)[C@@H]1C[C@H](NC(=O)c2cc(=O)[nH]c3ccc(C)cc23)CN1C | 24.44%
60 | Cn1nc(Cn2ccnc2)c2c1CN(Cc1ccoc1)C2 | 4.26%
61 | Cc1nccc(C2CCCCN2Cc2ccc(F)cc2)n1 (configuration not stated) | -10.12%
62 | CCNC(=O)C(C)NC(=O)Nc1ccccc1SC(F)(F)F (configuration not stated) | -16.18%
63 | Cc1cnc(CN(Cc2cccc(O)c2)CC2CC2)cn1 | -14.45%
64 | O=C(CS(=O)(=O)Cc1cc(Cl)c2c(c1)OCCCO2)NCC1CC1 | 2.77%
65 | CCCc1nc(CN(CC)C(=O)c2onc3ccccc23)no1 | -12.7%
66 | CN(C)c1cc(CNCc2cccc3c2OCCO3)ccn1 | -15.64%
67 | Cc1nn(C)c(N2CCOCC2)c1CNCc1ccoc1C | 10.4%
